We go through ten compounds from ChEMBL document CHEMBL3988442, “University of Dundee, Small-Polar-MMV Screening Library” (2021).

Structures are written as SMILES. For some assays here: Entries with a potency or affinity are not part of this list.

Common to all, as to set-up: scale not given: direction of the effect not stated beside the values
Test [1] deals with Protein translocase subunit SecA (Escherichia coli (strain K12)) (UniProt P10408). The experiment in a line: Assay to Identify E. coli SecA ATPase Inhibitors. Format: functional. To be noted: 30 µM.
Sequence of Protein translocase subunit SecA (Escherichia coli (strain K12)) (P10408 whole entry): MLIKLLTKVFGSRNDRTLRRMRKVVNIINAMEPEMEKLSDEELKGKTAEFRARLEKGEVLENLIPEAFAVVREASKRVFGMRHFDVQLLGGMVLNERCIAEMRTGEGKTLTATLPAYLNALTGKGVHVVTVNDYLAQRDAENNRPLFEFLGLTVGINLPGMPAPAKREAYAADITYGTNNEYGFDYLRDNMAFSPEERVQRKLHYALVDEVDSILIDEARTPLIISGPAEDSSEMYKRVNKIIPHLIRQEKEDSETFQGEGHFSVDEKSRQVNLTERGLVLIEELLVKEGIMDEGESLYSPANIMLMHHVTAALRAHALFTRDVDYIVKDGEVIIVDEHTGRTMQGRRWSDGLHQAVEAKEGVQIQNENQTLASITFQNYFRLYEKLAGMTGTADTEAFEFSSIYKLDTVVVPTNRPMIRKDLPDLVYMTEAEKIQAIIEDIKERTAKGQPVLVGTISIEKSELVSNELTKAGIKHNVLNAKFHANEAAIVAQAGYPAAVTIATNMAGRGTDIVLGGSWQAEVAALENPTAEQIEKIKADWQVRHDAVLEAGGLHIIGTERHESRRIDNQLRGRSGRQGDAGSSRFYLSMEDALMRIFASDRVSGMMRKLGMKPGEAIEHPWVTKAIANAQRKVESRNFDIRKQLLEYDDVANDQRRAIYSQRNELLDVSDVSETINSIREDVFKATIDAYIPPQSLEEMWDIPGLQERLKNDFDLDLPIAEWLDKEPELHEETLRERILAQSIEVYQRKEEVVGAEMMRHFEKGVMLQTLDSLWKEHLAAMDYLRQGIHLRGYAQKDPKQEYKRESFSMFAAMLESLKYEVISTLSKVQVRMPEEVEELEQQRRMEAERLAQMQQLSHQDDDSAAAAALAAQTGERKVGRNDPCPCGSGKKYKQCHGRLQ
Test [2] deals with T1, Ubiquitin-activating enzyme e1, putative (Leishmania donovani (strain BPK282A1)) (UniProt E9BSI1).
T1 sequence (whole entry): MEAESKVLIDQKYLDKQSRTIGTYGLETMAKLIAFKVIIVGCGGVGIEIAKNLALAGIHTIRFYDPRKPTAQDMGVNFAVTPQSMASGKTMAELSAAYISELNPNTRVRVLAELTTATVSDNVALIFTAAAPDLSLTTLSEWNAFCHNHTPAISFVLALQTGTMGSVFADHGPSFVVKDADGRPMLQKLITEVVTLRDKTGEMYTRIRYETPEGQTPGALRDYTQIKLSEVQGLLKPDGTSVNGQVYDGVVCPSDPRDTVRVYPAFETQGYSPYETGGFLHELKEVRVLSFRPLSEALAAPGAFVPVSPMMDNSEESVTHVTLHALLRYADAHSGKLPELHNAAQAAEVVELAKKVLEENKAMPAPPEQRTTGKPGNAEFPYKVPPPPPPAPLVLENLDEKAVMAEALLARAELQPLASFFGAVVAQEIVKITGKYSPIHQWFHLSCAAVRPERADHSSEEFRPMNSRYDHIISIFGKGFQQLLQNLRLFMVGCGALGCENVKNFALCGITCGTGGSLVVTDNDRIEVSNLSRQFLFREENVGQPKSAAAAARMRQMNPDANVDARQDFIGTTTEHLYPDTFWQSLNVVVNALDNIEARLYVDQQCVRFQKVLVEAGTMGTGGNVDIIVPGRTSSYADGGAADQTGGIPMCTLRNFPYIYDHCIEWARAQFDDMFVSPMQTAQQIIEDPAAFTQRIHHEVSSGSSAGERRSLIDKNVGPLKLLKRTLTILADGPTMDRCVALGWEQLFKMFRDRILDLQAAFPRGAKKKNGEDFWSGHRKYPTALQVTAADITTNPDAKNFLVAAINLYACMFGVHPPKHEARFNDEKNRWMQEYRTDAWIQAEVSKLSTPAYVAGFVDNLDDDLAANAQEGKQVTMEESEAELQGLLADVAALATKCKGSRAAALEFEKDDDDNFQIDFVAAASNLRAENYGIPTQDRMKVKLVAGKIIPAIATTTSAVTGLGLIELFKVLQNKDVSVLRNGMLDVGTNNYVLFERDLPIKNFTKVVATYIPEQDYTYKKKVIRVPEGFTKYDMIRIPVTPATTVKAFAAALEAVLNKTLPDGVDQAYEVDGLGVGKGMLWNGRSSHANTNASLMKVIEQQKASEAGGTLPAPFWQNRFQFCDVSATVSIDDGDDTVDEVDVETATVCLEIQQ
The experiment in a line: Leishmania donovani Ubiquitin Activating Enzyme (LdE1). It is filed as functional. To be noted: 30 µM.

Test [3] has as its target AMP-activated protein kinase, AMPK (Homo sapiens) (UniProt P54646+O43741+P54619+Q9UGJ0+Q9Y478+Q13131+Q9UGI9). Briefly: AMP-dependent Kinase enzyme assay. An in vitro enzyme assay that detects ADP turnover that is directly proportional to AMPK activity. This uses naive AMPK that is activated during the assay with MK-8722. The note with it: 30 µM. Format: functional.
The target of test [4] is Sialic acid-binding Ig-like lectin 9 (Homo sapiens) (UniProt Q9Y336). Briefly: Hs-Siglec9 ALPHAscreen SOP 20170721. The note with it: 10 µM.
Sequence of Sialic acid-binding Ig-like lectin 9 (Homo sapiens) (Q9Y336 whole entry): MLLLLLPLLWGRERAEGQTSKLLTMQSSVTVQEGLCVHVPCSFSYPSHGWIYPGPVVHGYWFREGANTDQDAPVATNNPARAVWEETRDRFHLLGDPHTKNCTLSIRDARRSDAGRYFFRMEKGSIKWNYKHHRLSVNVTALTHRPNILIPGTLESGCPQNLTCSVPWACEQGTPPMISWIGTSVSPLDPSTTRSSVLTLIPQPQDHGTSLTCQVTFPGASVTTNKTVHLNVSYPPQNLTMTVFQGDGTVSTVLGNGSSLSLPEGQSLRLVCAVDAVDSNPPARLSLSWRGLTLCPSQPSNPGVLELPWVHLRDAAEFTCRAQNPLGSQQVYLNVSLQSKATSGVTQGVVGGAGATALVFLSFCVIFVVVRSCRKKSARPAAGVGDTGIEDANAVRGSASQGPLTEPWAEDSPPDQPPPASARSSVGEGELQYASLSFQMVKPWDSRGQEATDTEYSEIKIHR
For test [5], the system named is Trypanosoma cruzi. The experiment in a line: Trypanosoma cruzi phosphomannomutase and mannose-1-phosphate guanylyltransferase assay. The note with it: 10 µM. Format: functional.
The target of test [6] is T2, Arginase-2, mitochondrial (Homo sapiens) (UniProt P78540).
T2 sequence (whole entry): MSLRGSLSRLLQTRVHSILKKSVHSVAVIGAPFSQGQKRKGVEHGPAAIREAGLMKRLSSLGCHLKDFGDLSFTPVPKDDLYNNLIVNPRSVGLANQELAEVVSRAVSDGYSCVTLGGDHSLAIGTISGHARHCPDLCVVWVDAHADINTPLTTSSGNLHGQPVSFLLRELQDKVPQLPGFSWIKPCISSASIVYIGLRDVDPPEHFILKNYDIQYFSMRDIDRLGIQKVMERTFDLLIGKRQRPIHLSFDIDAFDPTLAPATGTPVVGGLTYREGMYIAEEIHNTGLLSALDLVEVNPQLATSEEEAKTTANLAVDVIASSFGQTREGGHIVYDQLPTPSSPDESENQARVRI
Briefly: in vitro enzyme assay to detect the production of urea directly proportional to the activity of Arginase II. Further: in the data most compounds retested in dose-response had high values. It is filed as functional. To be noted: 33.3 µM.

Test [7] concerns the target T3, Proteasome subunit beta (Trypanosoma cruzi) (UniProt O96673).
T3 sequence (whole entry): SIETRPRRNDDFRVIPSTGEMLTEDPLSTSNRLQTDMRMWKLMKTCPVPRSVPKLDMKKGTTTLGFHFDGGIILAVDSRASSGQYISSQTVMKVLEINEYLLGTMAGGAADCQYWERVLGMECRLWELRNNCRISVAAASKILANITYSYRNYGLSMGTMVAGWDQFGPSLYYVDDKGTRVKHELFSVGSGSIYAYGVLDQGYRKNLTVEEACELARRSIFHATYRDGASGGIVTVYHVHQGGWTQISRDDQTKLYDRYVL
Briefly: Trypanosoma cruzi proteasome chymotrypsin-like activity (TcProtChymo) assay. Further: in the data most compounds retested in dose-response had high values. It is filed as functional. To be noted: 9.37 µM.

For test [8], the species on record is Homo sapiens. The experiment in a line: To identify inhibition of the IFN signalling (Jak-Stat) pathway via expression of an eGFP reporter gene under the control of an IFN-stimulated response element (ISRE) containing MxA promoter. Format: functional. To be noted: 30 µM.
The target of test [9] is T4, Tyrosyl-tRNA synthetase, putative (Trypanosoma cruzi (strain CL Brener)) (UniProt Q4DSP6).
T4 sequence (whole entry): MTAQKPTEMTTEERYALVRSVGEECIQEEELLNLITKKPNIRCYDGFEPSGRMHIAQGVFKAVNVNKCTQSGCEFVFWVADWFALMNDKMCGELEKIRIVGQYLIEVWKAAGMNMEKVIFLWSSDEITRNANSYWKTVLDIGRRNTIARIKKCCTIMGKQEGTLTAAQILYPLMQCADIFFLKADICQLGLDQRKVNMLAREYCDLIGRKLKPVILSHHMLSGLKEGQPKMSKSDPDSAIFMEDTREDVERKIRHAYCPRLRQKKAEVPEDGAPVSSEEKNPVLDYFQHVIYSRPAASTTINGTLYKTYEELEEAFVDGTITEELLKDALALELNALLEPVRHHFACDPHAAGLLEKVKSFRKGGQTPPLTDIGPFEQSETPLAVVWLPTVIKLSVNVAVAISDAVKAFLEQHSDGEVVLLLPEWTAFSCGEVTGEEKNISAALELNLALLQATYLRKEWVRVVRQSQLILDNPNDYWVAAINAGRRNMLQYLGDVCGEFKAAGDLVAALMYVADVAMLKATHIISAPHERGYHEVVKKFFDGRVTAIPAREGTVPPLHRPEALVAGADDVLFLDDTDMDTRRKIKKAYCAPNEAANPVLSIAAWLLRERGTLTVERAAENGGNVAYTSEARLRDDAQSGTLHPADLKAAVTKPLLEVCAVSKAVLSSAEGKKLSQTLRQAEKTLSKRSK
The experiment in a line: Trypanosoma cruzi tyrosyl tRNA synthetase (TcYRS) _High Tyrosine SOP. Further: in the data most compounds retested in dose-response had high values. The note with it: 30 µM. Format: functional.

Test [10] concerns the target T4, Tyrosyl-tRNA synthetase, putative (Trypanosoma cruzi (strain CL Brener)). The experiment in a line: Trypanosoma cruzi tyrosyl tRNA synthetase (TcYRS) SOP. To be noted: 30 µM. It is filed as functional.
The target in test [11] is Chromo domain-containing protein 1 (Saccharomyces cerevisiae (strain ATCC 204508 / S288c) (Baker's yeast)) (UniProt P32657). Briefly: ScCHD-1 Enzyme Inhibition Assay. Further: in the data most compounds retested in dose-response had high values. It is filed as functional. To be noted: 30 µM.
Sequence of Chromo domain-containing protein 1 (Saccharomyces cerevisiae (strain ATCC 204508 / S288c) (Baker's yeast)) (P32657 whole entry, the tested form may be a part): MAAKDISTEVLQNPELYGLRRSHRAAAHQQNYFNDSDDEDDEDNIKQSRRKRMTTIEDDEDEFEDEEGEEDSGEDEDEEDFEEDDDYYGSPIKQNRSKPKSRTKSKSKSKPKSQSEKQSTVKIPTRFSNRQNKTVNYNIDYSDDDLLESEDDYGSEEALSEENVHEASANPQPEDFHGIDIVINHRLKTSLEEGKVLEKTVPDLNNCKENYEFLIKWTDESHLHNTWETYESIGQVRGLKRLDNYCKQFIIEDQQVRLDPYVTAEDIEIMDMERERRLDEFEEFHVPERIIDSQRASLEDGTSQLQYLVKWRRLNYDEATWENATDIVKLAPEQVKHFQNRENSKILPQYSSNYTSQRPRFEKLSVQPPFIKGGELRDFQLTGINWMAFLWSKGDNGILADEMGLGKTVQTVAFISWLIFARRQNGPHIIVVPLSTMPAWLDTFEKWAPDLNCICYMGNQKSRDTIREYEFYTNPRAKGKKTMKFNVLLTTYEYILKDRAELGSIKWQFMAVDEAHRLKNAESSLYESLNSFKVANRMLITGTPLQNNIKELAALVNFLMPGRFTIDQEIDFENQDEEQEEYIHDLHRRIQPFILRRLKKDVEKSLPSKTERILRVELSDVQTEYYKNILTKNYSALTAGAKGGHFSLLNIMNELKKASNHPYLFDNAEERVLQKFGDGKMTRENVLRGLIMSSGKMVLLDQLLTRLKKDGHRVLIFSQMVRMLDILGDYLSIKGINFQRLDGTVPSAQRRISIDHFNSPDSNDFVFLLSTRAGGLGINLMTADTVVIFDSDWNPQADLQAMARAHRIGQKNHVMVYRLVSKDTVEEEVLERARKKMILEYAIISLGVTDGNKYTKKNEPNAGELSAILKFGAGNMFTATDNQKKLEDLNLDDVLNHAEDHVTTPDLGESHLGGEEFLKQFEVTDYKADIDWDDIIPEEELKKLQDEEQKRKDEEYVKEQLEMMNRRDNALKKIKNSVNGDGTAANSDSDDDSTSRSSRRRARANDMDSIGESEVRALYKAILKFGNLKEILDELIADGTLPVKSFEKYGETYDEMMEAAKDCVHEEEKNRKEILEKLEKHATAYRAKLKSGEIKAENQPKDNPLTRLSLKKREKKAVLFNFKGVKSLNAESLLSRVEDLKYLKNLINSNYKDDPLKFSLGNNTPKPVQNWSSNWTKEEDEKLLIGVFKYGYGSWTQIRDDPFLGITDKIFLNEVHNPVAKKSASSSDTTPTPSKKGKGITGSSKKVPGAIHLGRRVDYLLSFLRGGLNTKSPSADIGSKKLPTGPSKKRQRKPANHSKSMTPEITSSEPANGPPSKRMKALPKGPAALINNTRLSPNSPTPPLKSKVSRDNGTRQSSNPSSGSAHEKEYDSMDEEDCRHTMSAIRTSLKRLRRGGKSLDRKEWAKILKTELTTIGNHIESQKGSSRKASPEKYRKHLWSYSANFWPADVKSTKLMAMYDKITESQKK

For `CCn1cc(CN(C)S(=O)(=O)c2cc(Cl)ccc2Cl)cn1`, the Percent Effect in [1] is -0.942%; in test [2], 14.7%; in [3], -0.125%; in [4], -2.27%; in test [5] it was -6.09%; in [6], -8.98%. Further, the Percent Effect in [7] is 15.9%; in test [8], 2.3%; in [9] it was 0%; in [10], 7.69%; in test [11], -9.05%.

Consider `Cc1noc(C(C)C)c1C(=O)NCC(c1ccsc1)N(C)C` (stereo not given), for which the Percent Effect was -1.69% in test [1]; 15.2% in test [2]; 2.11% in test [3]; -4.7% in test [4]; -5.19% in [5]; -1.52% in test [6]. The Percent Effect in test [7] was 13.3%; in test [8], 32.5%; in [9] it was 1.48%; in test [10], 11.4%; in test [11], -5.47%.

`CCOc1ccnc(N2CCN(C(=O)C(C)(C)C#N)CC2)n1`: the Percent Effect in [1] is -5.28%; in test [2], 15.8%; in test [3], -6.59%; in [4] it was -2.59%; in [5], -4.39%; in test [6], 1.8%. The Percent Effect was 4.99% in [7]; 6.24% in [8]; 1.48% in [9]; 6.17% in test [10]; -2.03% in test [11].

With `Cc1cnn(CC2CCCN2C(=O)c2cccc(CC#N)c2)c1` (stereo not given), the Percent Effect in test [1] was -3.75%; in test [2], 2.53%; in test [3] it was 0.139%; in test [4] it was -0.305%; in test [5], 8.03%; in test [6] it was 0%. Further, the Percent Effect in test [7] was -0.0819%; in test [8], -5.56%; in test [9] it was 0.493%; in test [10] it was 1.27%; in test [11], -2.19%.

In the case of `O=C1CC(c2ccccc2)c2c(n3ccsc3nc2=O)N1` (stereo not given), the Percent Effect was -4.74% in [1]; 17.3% in [2]; -7.29% in test [3]; 1.39% in test [4]; 2.16% in test [5]; -6.87% in [6]. For the same compound, the Percent Effect in test [7] is 13.3%; in test [8], 5.81%; in test [9], 5.29%; in test [10], 15.4%; in test [11], -7.95%.

Take `COc1cn(-c2ccccc2)nc1C(=O)NCCCN1CCCC(C)C1` (stereo not given): the Percent Effect is -5.93% in test [1]; 0% in test [2]; 1.22% in [3]; 18% in test [4]; 2.62% in [5]; 0.356% in test [6]. The Percent Effect in test [7] is -2.2%; in test [8], 5.68%; in test [9], 4.85%; in [10], 9.76%; in test [11], -1.59%.

Regarding `CS(=O)(=O)c1ccc(CNC(=O)N2CCC(C(N)=O)C2)cc1` (stereo not given), the Percent Effect in [1] was -5.24%; in test [2], 25.3%; in test [3], -8.85%; in [4] it was 3.98%; in [5], 8.78%; in test [6] it was -3.04%. Also, the Percent Effect in test [7] is 14.2%; in test [8], 0.909%; in test [9] it was 8.37%; in test [10], 26.6%; in [11], -5.74%.

As to `CCc1ccccc1CN1CC[C@@H](NC(=O)c2cccnc2)[C@H](O)C1`, the Percent Effect in [1] is -2.67%; in test [2] it was 1.39%; in [3], -0.714%; in [4] it was 6.65%; in test [5] it was 8.26%; in test [6], 0%. The Percent Effect was 12.8% in test [7]; -21.1% in [8]; 3.16% in test [9]; 10.3% in test [10]; -3.67% in test [11].

On to `COCC(=O)N1CCN(Cc2coc(-c3cccc(F)c3)n2)CC1`, for which the Percent Effect is -5.28% in test [1]; 0% in test [2]; 2.98% in test [3]; 4.95% in test [4]; -2.62% in test [5]; 0% in test [6]. The Percent Effect turned out to be 1.18% in test [7]; 9.99% in test [8]; 8.74% in [9]; 7.32% in test [10]; 1.75% in [11].

On to `CN(C)C(=O)Cc1nc(CN2CCCCC2Cn2cccn2)cs1` (stereo not given), for which the Percent Effect in [1] is -2.18%; in test [2], -2.63%; in test [3], 87.3%; in [4], -6.24%; in test [5], 1.07%; in [6], -2.37%. The Percent Effect in test [7] was 12.8%; in test [8], 9.75%; in test [9], 1.06%; in test [10], -5.2%; in [11], -0.00308%.
